The supplement of paper PMC10849652
About 7,900 targets were measured; listed, in parts, are those with a hit and a random draw of the rest. About 0.6% of all pairs of compound and target were hits.

target: AAK1 (UniProt Q2M2I8); experiment: log2 fold change, soluble protein after heating vs DMSO (PISA); higher = thermal stabilisation; K562 cells, 10 uM, 30 min; active = over 0.2 and 3.5 SD of the protein, either way, in both replicates (recomputed)
Outline: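 Values are thermal stability changes relative to control samples and are taken from duplicates. They are stated as log2 fold changes. Before quantification by TMTpro 16plex LC-MS/MS with equalised channel sums, K562 cells at 2×10^6 cells/mL were treated with 10 μM compound for 30 min, heated in aliquots for 3 min across 48°C-58°C, pooled, extracted in PBS with 0.5% NP-40 at 4°C, and centrifuged at 21,000xg for 90 min to give the soluble supernatant.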

Sequence of AAK1 (Q2M2I8 whole entry, looked up): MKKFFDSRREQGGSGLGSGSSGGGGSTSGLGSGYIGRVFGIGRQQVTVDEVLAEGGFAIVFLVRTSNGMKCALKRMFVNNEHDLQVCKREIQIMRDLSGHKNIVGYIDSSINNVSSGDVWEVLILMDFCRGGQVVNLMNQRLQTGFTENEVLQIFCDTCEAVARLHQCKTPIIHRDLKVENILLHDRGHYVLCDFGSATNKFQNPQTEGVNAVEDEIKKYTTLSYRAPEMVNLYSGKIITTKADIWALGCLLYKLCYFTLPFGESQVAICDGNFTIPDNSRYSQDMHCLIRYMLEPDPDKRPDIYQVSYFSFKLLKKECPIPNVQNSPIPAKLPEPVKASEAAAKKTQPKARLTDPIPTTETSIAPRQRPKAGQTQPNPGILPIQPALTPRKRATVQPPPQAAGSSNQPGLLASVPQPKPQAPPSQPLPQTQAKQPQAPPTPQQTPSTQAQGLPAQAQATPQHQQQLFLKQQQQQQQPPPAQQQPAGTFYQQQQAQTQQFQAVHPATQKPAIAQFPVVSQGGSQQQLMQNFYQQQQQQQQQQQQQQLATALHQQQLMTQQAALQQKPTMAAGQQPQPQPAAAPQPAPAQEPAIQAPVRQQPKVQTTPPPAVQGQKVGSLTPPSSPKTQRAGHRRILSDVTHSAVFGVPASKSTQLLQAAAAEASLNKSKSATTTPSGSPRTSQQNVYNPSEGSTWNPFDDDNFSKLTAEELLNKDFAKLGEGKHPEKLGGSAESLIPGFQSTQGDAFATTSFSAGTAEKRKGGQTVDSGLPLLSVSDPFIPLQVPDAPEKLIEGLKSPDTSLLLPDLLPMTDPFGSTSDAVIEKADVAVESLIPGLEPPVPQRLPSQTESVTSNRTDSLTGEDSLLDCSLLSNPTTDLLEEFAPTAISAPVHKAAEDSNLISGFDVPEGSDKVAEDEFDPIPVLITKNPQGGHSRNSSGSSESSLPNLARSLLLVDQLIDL

log2 fold change, inactive:
CN1CCN(c2nc(C3=C(c4c[nH]c5ccccc45)C(=O)NC3=O)c3ccccc3n2)CC1 [sotrastaurin] -0.196, Cc1ccc(NC(=O)c2cccc(N(C)C)c2)cc1NC(=O)c1ccc(O)cc1 0, CC(C)(O)CC(=O)NCCn1ccc2ncnc(Nc3ccc(Oc4cccc(C(F)(F)F)c4)c(Cl)c3)c21 0, CC[C@@H]1C(=O)N(C)c2cnc(Nc3ccc(C(=O)NC4CCN(C)CC4)cc3OC)nc2N1C1CCCC1 0.078, O=C1NC(=O)C(c2cnc3ccccn23)=C1c1cn2c3c(cc(F)cc13)CN(C(=O)N1CCCCC1)CC2 0.238, CCCc1cc(C)[nH]c(=O)c1CNC(=O)c1cc(-c2ccnc(N3CCN(C)CC3)c2)cc2c1cnn2C(C)C 0.08, CN1CC[C@H](c2c(O)cc(O)c3c(=O)cc(-c4ccccc4Cl)oc23)[C@H](O)C1 [alvocidib] 0.025, Cc1cc(Nc2cc(N3CCN(C)CC3)nc(Sc3ccc(NC(=O)C4CC4)cc3)n2)n[nH]1 [tozasertib] 0.211, CNC(=O)c1ccccc1Nc1nc(Nc2ccc(N3CCOCC3)cc2OC)ncc1Cl 0.281, Cn1cc(-c2ccc3nnc(C(F)(F)c4ccc5ncccc5c4)n3n2)cn1 -0.086, C[C@@H](Oc1cc(-c2cnn(C3CCNCC3)c2)cnc1N)c1c(Cl)ccc(F)c1Cl [crizotinib] 0.169, COc1cc(C(=O)O)ccc1NC(=O)[C@@H]1N[C@@H](CC(C)(C)C)[C@](C#N)(c2ccc(Cl)cc2F)[C@H]1c1cccc(Cl)c1F [idasanutlin] -0.129, CN(C)CC(=O)Nc1ccc2[nH]c(=O)c3ccccc3c2c1 0.087, Cc1ccc2c(=O)c3ccccc3n(CCCN)c2c1C -0.017, COc1cccc2cc(-c3nc([C@H]4CC[C@H](C(=O)O)CC4)n4ncnc(N)c34)[nH]c12 0.022, c1cc(OCCN2CCCCC2)cc(-c2n[nH]c3ccc(-c4nnc[nH]4)cc23)c1 0.052, CCN(CCCOc1ccc2c(Nc3cc(CC(=O)Nc4cccc(F)c4)[nH]n3)ncnc2c1)CCOP(=O)(O)O [barasertib] -0.034, Nc1ccccc1NC(=O)c1ccc(CNC(=O)OCc2cccnc2)cc1 [entinostat] -0.015, O=C1NC(=O)/C(=C\c2ccc3nccnc3c2)S1 0.033, CC(C)N(C[C@H]1O[C@@H](n2cnc3c(N)ncnc32)[C@H](O)[C@@H]1O)[C@H]1C[C@@H](CCc2nc3cc(C(C)(C)C)ccc3[nH]2)C1 [pinometostat] -0.05, COc1ccc(Cn2ccc3ccc(C(=O)NO)cc32)cc1 0.048, NC1(c2ccc(-c3nc4ccn5c(=O)[nH]nc5c4cc3-c3ccccc3)cc2)CCC1 -0.027, Cc1nc(Nc2n[nH]c3c2CN(C(=O)N[C@H](CN(C)C)c2ccccc2)C3(C)C)c2sccc2n1 0.158, Cc1cccc(CC(=O)N2CCc3c2ccc(-c2cn(C)c4ncnc(N)c24)c3F)n1 -0.048, C=CC(=O)N1CCC[C@@H](n2nc(-c3ccc(Oc4ccccc4)cc3)c3c(N)ncnc32)C1 [ibrutinib] 0.051, Cc1cc(SCc2sc(-c3ccc(C(F)(F)F)cc3)nc2C)ccc1OCC(=O)O 0.096, Cc1ccc(NC(=O)c2cccc(C(C)(C)C#N)c2)cc1Nc1ccc2ncn(C)c(=O)c2c1 0.01, O=C(O)c1ccc2c(c1)nc(Nc1cccc(Cl)c1)c1ccncc12 [silmitasertib] 0.153, NCC(=O)Nc1ccc(-n2nc(C(F)(F)F)cc2-c2ccc3c(ccc4ccccc43)c2)cc1 0.045, CNc1nc(-c2ccc3c(N)n[nH]c3c2)cc(N2C[C@@H](C(=O)NC3CCCCC3)CC[C@H]2C)n1 0.252
